# A selection: hits, their analogues and other compounds. The true share with any hit is near 9.8%.
# HTT ATP protect – qHTS Multiplex Assay to Identify Dual Action Probes in a Cell Model of Huntington: Cytoprotection (ATP); PC12 HTT-Q103 induced, cytoprotection, ATP luminescence, 40 h; AID 1471, 2008; Potency, µM (doses to about 56.4 µM), inactives show cytoprotection (ATP increase), actives largely listed as activators; 0.14% of 230,000 active; active means well fitted curve in the direction sought with a large enough effect; inconclusive means small, poorly fitted or top-dose-only effect, or another doubt; inactive means no such curve, though single readings can be large; an effect the other way counts as inactive or inconclusive; further: potency means the concentration at half of the fitted maximal effect; % of control where 0% means no effect; nearly all actives have a fitted effect of over 45% in size
#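 Compounds were screened for protection of PC12 cells against cell death after tebufenozide induction (100 nM final) of mutant Huntingtin exon 1 (Q103) fused to GFP.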
# HPGD inh – qHTS Assay for Inhibitors of HPGD (15-Hydroxyprostaglandin Dehydrogenase); AID 894, 2007; 15-hydroxyprostaglandin dehydrogenase [NAD(+)] (Homo sapiens), P15428; 4.3% of 150,000 active; Potency, µM, for inactives: top-dose activity change, negative = inhibition, usual class: inhibitors; purified HPGD, NADH fluorescence kinetic, PGE2 substrate; further: potency means the concentration at half of the fitted maximal effect; on the % scale 0 is the no-effect control and ±100 the full control effect
# Target sequence (P15428 whole entry, looked up): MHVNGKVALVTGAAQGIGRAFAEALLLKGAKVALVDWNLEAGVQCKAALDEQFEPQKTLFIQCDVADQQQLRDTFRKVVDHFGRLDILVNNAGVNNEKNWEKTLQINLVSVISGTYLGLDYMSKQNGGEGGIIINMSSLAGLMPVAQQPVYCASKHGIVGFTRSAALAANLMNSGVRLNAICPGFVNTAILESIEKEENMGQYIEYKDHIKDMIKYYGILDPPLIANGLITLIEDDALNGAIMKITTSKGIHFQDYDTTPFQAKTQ
#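 20 nM HPGD preincubated 15 min at room temperature with compound in 50 mM Tris-HCl pH 8, 0.01% Tween 20. Started with 1 mM NAD+ and 30 uM prostaglandin E2; NADH fluorescence (360/450 nm) read 5 times over 30-s intervals, last minus first.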
# ALDH1A1 block – qHTS Assay for Inhibitors of Aldehyde Dehydrogenase 1 (ALDH1A1) | 7.3% of 220,000 active | Purified ALDH1A1, NADH fluorescence, propionaldehyde substrate | Potency, µM (highest dose often 75.3 µM), without a hit: at the highest dose activity, negative = inhibition, usual class: inhibitors;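 further: potency means the concentration at half of the fitted maximal effect; plate controls were no enzyme wells and a reference inhibitor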
# HTT aggregate – qHTS Multiplex Assay to Identify Dual Action Probes in a Cell Model of Huntington: Aggregate Formation (GFP). Potency, µM (series often up to 46.1 µM), for inactives: at the top dose activity change, negative = inhibition, actives largely listed as inhibitors. 1.1% of 220,000 active. AID 1688, 2009. PC12 HttQ103-GFP aggregates, Acumen cytometry, 40 h; active means well fitted curve in the direction sought with a large enough effect; inconclusive means small, poorly fitted or top-dose-only effect, or another doubt; inactive means no such curve, though single readings can be large; an effect the other way counts as inactive or inconclusive; further: potency means the concentration at half of the fitted maximal effect; on the % scale 0 is the no-effect control and ±100 the full control effect; nearly all actives have a fitted effect of over 60% in size
#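 Ecdysone-promoter PC12 model expressing HTT exon 1 Q103 fused to GFP, induced by tebufenozide at 100 nM final. Compounds titrated; aggregates sized 1–25 µm scored on a 488 nm laser cytometer.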
# KDM4E inh – qHTS Assay for Inhibitors of Human Jumonji Domain Containing 2E (JMJD2E); Lysine-specific demethylase 4E (Homo sapiens), B2RXH2; JMJD2E catalytic domain, FDH-coupled NADH fluorescence (FDH is formaldehyde dehydrogenase); Potency, µM (titrated, usually from 57.1 µM), for inactives: top-dose activity change, negative = inhibition, hits mostly inhibitors; 1.6% of 230,000 active; AID 2147, 2009;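 further: potency means the concentration at half of the fitted maximal effect; 0% = wells with enzyme and -100% = buffer wells without enzyme; nearly all actives have a fitted effect of over 50% in size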
# Target sequence (B2RXH2 1-337 limits assumed): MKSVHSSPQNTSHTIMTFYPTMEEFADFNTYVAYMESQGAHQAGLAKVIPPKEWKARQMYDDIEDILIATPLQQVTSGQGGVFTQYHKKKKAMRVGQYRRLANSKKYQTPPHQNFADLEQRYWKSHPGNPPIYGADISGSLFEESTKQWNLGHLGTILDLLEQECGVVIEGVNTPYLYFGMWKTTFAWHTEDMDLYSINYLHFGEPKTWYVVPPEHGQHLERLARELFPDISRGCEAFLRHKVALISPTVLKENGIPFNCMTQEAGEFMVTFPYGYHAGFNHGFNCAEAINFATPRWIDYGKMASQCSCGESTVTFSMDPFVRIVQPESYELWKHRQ
# CBFb RUNX1 block – qHTS Assay for Compounds Blocking the Interaction Between CBF-beta and RUNX1 for the Treatment of Acute Myeloid Leukemia | 230,000 tested, under 10 active | AID 1477, 2009 | Potency, µM (top dose mostly 59.8 µM), inactives show top-dose activity, negative = inhibition, actives largely listed as inhibitors | Runt-related transcription factor 1 (Homo sapiens) + Core-binding factor subunit beta … | AlphaScreen CBFb-His/RUNX1-biotin binding, biochemical; active means well fitted curve in the direction sought with a large enough effect; inconclusive means small, poorly fitted or top-dose-only effect, or another doubt; inactive means no such curve, though single readings can be large; an effect the other way counts as inactive or inconclusive; further: % of control where 0% means no effect
#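 AlphaScreen proximity signal reports loss of binding between His-tagged CBF-beta and biotin-labelled RUNX1, each at 30 nM. Proteins are pre-associated for 20 minutes, compounds added for 15 minutes, then beads for 90 minutes, all at ambient temperature.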
# Numbers without * were called inactive; ? = inconclusive; . = no result shown; ! = a repeat was not active; [ ] = another dose, or the depositor's remark. Unless noted, the call rests on the fitted dose curve; in most records, active means well fitted inhibition curve with a large enough effect (not every such curve was filed as active); inconclusive means small, poorly fitted or top-dose-only effect, or another doubt; inactive means no such curve, though single readings can be large or run the other way.
SMILES,HTT ATP protect,HPGD inh,ALDH1A1 block,HTT aggregate,KDM4E inh,CBFb RUNX1 block
CN(C1CCCCC1)S(=O)(=O)c1ccc2c(c1)c(=O)c(C(=O)NCCN1CCCC1)cn2C,-9.9%,-10.5%,7.94µM*,?,-24.9%,0.2%
CN(Cc1ccccc1)C(=O)C1CCC(CNS(=O)(=O)c2cccc3cccnc23)CC1 (stereo unspecified),25.4%[10 µM],.,.,13.2%[9.22 µM],-1.7%,6.4%
COc1ccc(N2C(=O)CC(Sc3nccc(C)n3)C2=O)cc1 (stereo unspecified),-21.3%,-2.2%,22.4µM*,-8.2%,-1.9%,0.6%
Cc1ccc(OCCCCNC(C)(C)C)c([N+](=O)[O-])c1,6.0%[10 µM],-4.0%,12.6µM*,-7.9%,1.8%,-1.7%
CS(=O)(=O)c1ccc(S(=O)CC(=O)OCc2ccccc2)c([N+](=O)[O-])c1 (stereo unspecified),.,.,12.6µM*,?,-15.5%,4.6%
CCc1ccccc1NC(=O)CC1CS(=O)(=O)CC1CC(=O)Nc1ccccc1CC (stereo unspecified),2.2%[10 µM],-1.4%,11.2%,-3.4%,11.8%,0.8%
Cc1cc(C(=O)NC2CCCCC2)on1,17.6%[10 µM],.,.,-11.3%[9.22 µM],0.7%,-3.2%
CCCn1c2ccccc2c2nnc(SCC(=O)OC)nc21,-7.5%,.,14.1µM*,-1.2%,7.9%,-1.1%
Cc1cc(/C=C2/SC(=O)NC2=O)c(C)n1-c1ccc(N2CCOCC2)cc1,12.4%[0.074 µM],8.91µM*,-8.3%,-13.2%,-4.4%,-7.9%
CCc1ccc(C(=O)CSC2=C(C#N)C(c3ccco3)C(C(C)=O)=C(C)N2)cc1 (stereo unspecified),-23.3%,?,?,5.7%,-12.2%,3.5%
COc1ccc(CCCC(=O)NC2CCCCC2)cc1,-8.4%,?,7.1%,4.8%,6.6%,0.5%
CC1=CC(C)(C)Nc2ccc(Cc3ccc4c(c3)C(C)=CC(C)(C)N4)cc21,16.4%[10 µM],.,.,15.7%[9.22 µM],?,-18.4%
O=S(=O)(CCSc1ccccn1)c1nc2ccccc2s1,6.1%[0.074 µM],-27.2%,0.224µM*,?,3.5%,7.3%
CC(=O)Oc1cccc(N2C(=O)C3CC=CCC3C2=O)c1 (stereo unspecified),4.9%,-3.4%,4.2%,9.6%,3.3%,4.5%
Cc1ccc2c(c1)nnn2C1CCN(CC(=O)N(c2ccccc2)c2ccccc2)CC1,-17.2%[10 µM],.,.,-13.5%[9.22 µM],-8.6%,9.7%
COC(=O)COc1ccc(S(=O)(=O)N2CCCCCC2)cc1,-53.9%,.,-2.3%,-27.7%,0.2%,0.7%
Cn1cc(C(=O)NCc2cccs2)c(=O)c2cc(S(=O)(=O)N3CCCC3)ccc21,.,-7.6%,4.47µM*,11.4%,-3.8%,-1.7%
COc1cccc(/C=N/NC(=O)c2[nH]c(C)c(C(=O)N/N=C/c3cccc(OC)c3O)c2C)c1O,-49.0%,-12.0%,2.1%,?,25.1µM*,?
CCOC(=O)CSC1=C(C#N)C(c2sccc2C)C(C(C)=O)=C(C)N1 (stereo unspecified),6.3%,-14.5%,22.4µM*,-10.3%,-15.9%,6.5%
Cn1cc(Br)c(C(=O)NC(=S)Nc2ccc(S(N)(=O)=O)cc2)n1,-57.9%,.,?,6.6%,1.3%,9.6%
O=S(=O)(N1CCCCC1)N1CCN(c2cc(Cl)ccc2Cl)CC1,14.5%[10 µM],.,?,1.7%[9.22 µM],-4.2%,2.0%
O=C(CSc1nc2ccc(Nc3nc(N4CCCC4)nc(N4CCCC4)n3)cc2s1)NCc1ccco1,-28.0%[10 µM],.,.,-6.6%[9.22 µM],20µM*,7.7%
Cc1ccc(CNc2ncc(-c3ccc4c(c3)OCO4)n2C)cc1,-10.0%,-19.4%,15.8µM*,-4.2%,?,-4.2%
CN(c1cccc(Cl)c1)S(=O)(=O)c1cccc(C(=O)Nc2ccc3c(c2)CCC3)c1,-6.7%[10 µM],-20.3%,11.2µM*,-6.3%,-1.7%,9.5%
O=S(=O)(Nc1nc2ccccc2nc1N1CCN(c2ccccn2)CC1)c1ccc(Cl)cc1,-14.3%[0.074 µM],-7.6%,11.2µM*,-18.5%,?,2.6%
SMILES,HTT ATP protect,HPGD inh,ALDH1A1 block,HTT aggregate,KDM4E inh,CBFb RUNX1 block
O=C(N/N=C/c1cccc(C(F)(F)F)c1)C1CCN(c2ncc(C(F)(F)F)cc2Cl)CC1,8.3%,-10.0%,32.2%,-12.5%,1.2%,5.2%
O=C(COc1ccc(S(=O)(=O)N2CCCCC2)cc1)NCc1ccncc1,1.1%,-13.9%,22.4µM*,-2.2%,4.2%,-1.1%
Cc1ccccc1C(=O)N1CCC(C(=O)Nc2ccc3c(c2)OCO3)CC1,-20.0%[10 µM],-0.1%,-17.7%,-7.7%,3.6%,-2.6%
O=S(=O)(N/N=C/c1ccc(N2CCOCC2)cc1)c1ccccc1,-27.5%[10 µM],.,10µM*,?,2.6%,7.6%
CC(=O)N(C)C1=C(N2CCOCC2)C(=O)c2ccccc2C1=O,-122.4%,-6.7%,?,25.1µM*,?,-5.7%
CC(CN1CCCCC1)NC(=O)c1cc(-c2ccccn2)nc2ccc(Cl)cc12 (stereo unspecified),-5.0%[10 µM],.,0.8%,6.0%,-4.7%,-7.5%
CCN(CC)c1nc(OC)nc(-n2nnc(C(C)=O)c2C)n1,-2.8%,-17.9%,-7.6%,?,8.9%,8.3%
NS(=O)(=O)c1ccc(NC(=O)COC(=O)CCc2ccccc2)cc1,21.6%[10 µM],.,14.7%,-6.6%[9.22 µM],2.1%,4.6%
O=C(c1ccco1)N1CCN(C(c2cccs2)c2nnnn2C2CCCCC2)CC1 (stereo unspecified),-22.6%[10 µM],2.9%,17.8µM*,16.7%,5.3%,6.1%
CCOc1cc(/C=N/OC(C)=O)ccc1OCc1ccccc1,6.0%[10 µM],.,?,0.0%[9.22 µM],0.2%,8.1%
COc1ccc2cnn(-c3ccccc3C)c(=O)c2c1OC,-8.0%[10 µM],-26.1%,?,-9.2%,?,26.7%
Cc1nnsc1-c1nnc(SCC(=O)c2ccc(F)cc2)n1C1CC1,4.6%[10 µM],.,.,-0.3%[9.22 µM],-26.1%,1.9%
O=C(O)CN(c1ccc(F)cc1)S(=O)(=O)c1ccc2c(c1)OCCO2,3.16µM*,-3.6%,6.3%,.,6.1%,-3.7%
Fc1ccc(N2CCN(c3nc(CN4CCOCC4)nc4scc(-c5ccccc5)c34)CC2)cc1,-50.3%,.,10.7%,17.8µM*,-9.1%,?
CCOc1ncccc1C(=O)Nc1nnc(C(CC)CC)s1,4.6%,.,4.47µM*,15.5%,-2.7%,9.6%
Cc1ccc(-n2c(CCC(=O)O)ccc2-c2cccs2)cc1,-1.5%,-20.5%,?,16.7%,?,-12.6%
N[C@H](COP(=O)(O)O)C(=O)O,-37.9%,.,?,-6.0%,.,6.0%
